Measured values published in PubChem BioAssay (NCI).
The panel holds about 83,000 compounds, 20% with a hit somewhere; the sample as a whole holds those more often.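 Values shown are percent growth following 48 h exposure of cells in 96-well plates to a single concentration of compound; below 10 was considered active.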 Active and inactive are the calls of the source.

What was measured:
Assay in all cases: NCI-60 one-dose screen, 48 h (100 = growth as untreated, 0 = no growth, -100 = all killed)
Conditions in all cases: 10 µM
NCI-H23 lung = system: NCI-H23 lung
NCI-H226 lung = system: NCI-H226 lung
NCI-H322M lung = system: NCI-H322M lung
HOP-62 NSCLC = system: HOP-62 NSCLC
NCI-H460 lung = system: NCI-H460 lung
HOP-92 NSCLC = system: HOP-92 NSCLC
NCI-H522 lung = system: NCI-H522 lung
A549/ATCC NSCLC = system: A549/ATCC NSCLC
786-0 renal = system: 786-0 renal
COLO 205 colon = system: COLO 205 colon

Measured: growth

O=NN(CC(=O)N/N=C/C=C\c1ccccc1)CC(=O)N/N=C/C=C/c1ccccc1
inactive: NCI-H23 lung 112% | NCI-H226 lung 90.7% | NCI-H322M lung 91.2% | HOP-62 NSCLC 69.6% | NCI-H460 lung 99.3% | HOP-92 NSCLC 60.6% | NCI-H522 lung 95.5% | A549/ATCC NSCLC 97.3% | 786-0 renal 110% | COLO 205 colon 109%

c1ccc(COCC[P+](c2ccccc2)(c2ccccc2)c2ccccc2)cc1
inactive: NCI-H226 lung 28.5% | NCI-H322M lung 10.4% | HOP-62 NSCLC 22.1% | 786-0 renal 16.9%
active: NCI-H23 lung -10.1% | NCI-H460 lung 3.37% | HOP-92 NSCLC -29.9% | NCI-H522 lung -9.64% | A549/ATCC NSCLC 8.47% | COLO 205 colon -41.2%

CCNC(=S)NN
inactive: NCI-H23 lung 93.1% | NCI-H226 lung 99.1% | NCI-H322M lung 78.7% | HOP-62 NSCLC 76.2% | NCI-H460 lung 95.6% | HOP-92 NSCLC 87.3% | NCI-H522 lung 105% | A549/ATCC NSCLC 72.5% | 786-0 renal 99.5% | COLO 205 colon 106%

CC(C)C[C@H](NC(=O)Cn1ccc2ccccc2c1=O)B(O)O
inactive: NCI-H23 lung 74.5% | NCI-H226 lung 11.5% | NCI-H322M lung 102% | HOP-62 NSCLC 98.4% | NCI-H460 lung 106% | HOP-92 NSCLC 99% | NCI-H522 lung 28.6% | A549/ATCC NSCLC 84.9% | 786-0 renal 70.3% | COLO 205 colon 62.2%

CCN1CCN(c2nc(NNC(=O)c3cccc(OC)c3)nc(N3CCN(C(c4ccccc4)c4ccccc4)CC3)n2)CC1
active: NCI-H460 lung -9.84% | COLO 205 colon -31.6%
inactive: NCI-H23 lung 78.5% | NCI-H226 lung 94.5% | NCI-H322M lung 89.7% | HOP-62 NSCLC 87.1% | HOP-92 NSCLC 42.8% | NCI-H522 lung 97% | A549/ATCC NSCLC 65.3% | 786-0 renal 72.8%

COc1cc(/C=C/C(=O)c2cc(-c3ccccc3)ccc2O)cc(OC)c1OC
inactive: NCI-H23 lung 66.3% | NCI-H226 lung 93.4% | NCI-H322M lung 86.1% | HOP-62 NSCLC 83.8% | NCI-H460 lung 67.6% | HOP-92 NSCLC 61.3% | NCI-H522 lung 54.9% | A549/ATCC NSCLC 85% | 786-0 renal 94% | COLO 205 colon 91.5%

CC(=O)Oc1ccc(C2=Cc3ccc(OC(C)=O)cc3OC2C)cc1 (stereo not given)
inactive: NCI-H23 lung 49.3% | NCI-H226 lung 82.9% | NCI-H322M lung 98.2% | HOP-62 NSCLC 81.8% | NCI-H460 lung 33.7% | HOP-92 NSCLC 69.4% | NCI-H522 lung 17.2% | A549/ATCC NSCLC 61.5% | 786-0 renal 47.5% | COLO 205 colon 102%

O=C1CC(c2cccc(-c3cccnc3)c2)=Nc2ccc(Br)cc2N1
active: 786-0 renal 1.54%
inactive: NCI-H23 lung 44.4% | NCI-H226 lung 27.8% | NCI-H322M lung 67.2% | HOP-62 NSCLC 19.7% | NCI-H460 lung 24.3% | HOP-92 NSCLC 23.5% | NCI-H522 lung 22.5% | A549/ATCC NSCLC 38.1% | COLO 205 colon 61.1%

COc1cc(Cl)cc(-c2nn(-c3cccc(NC(=O)Nc4cccc(C(F)(F)F)c4)c3)cc2-c2ccncc2)c1
inactive: NCI-H322M lung 26.2% | HOP-62 NSCLC 15.5% | 786-0 renal 13.2%
active: NCI-H23 lung -5.1% | NCI-H226 lung 3.94% | NCI-H460 lung -6.11% | HOP-92 NSCLC -27.3% | NCI-H522 lung -18.6% | A549/ATCC NSCLC 8.08% | COLO 205 colon -31.2%

Cc1cc2cc3c(=O)[nH]c(=O)cc-3n(CC(O)C(O)C(O)CO)c2cc1C (stereo not given)
inactive: NCI-H23 lung 106% | NCI-H226 lung 110% | NCI-H322M lung 119% | HOP-62 NSCLC 81.1% | NCI-H460 lung 101% | HOP-92 NSCLC 111% | NCI-H522 lung 96.2% | A549/ATCC NSCLC 97.8% | 786-0 renal 103% | COLO 205 colon 93.1%

CC(=O)N(O)c1ccc(/C=C/c2ccccc2)cc1
active: NCI-H226 lung -20.6% | NCI-H460 lung 8.15% | HOP-92 NSCLC -5.13%
inactive: NCI-H23 lung 31% | NCI-H322M lung 29.4% | HOP-62 NSCLC 42.7% | NCI-H522 lung 68.3% | A549/ATCC NSCLC 25.6% | 786-0 renal 19.9% | COLO 205 colon 46.5%

CCOC(=O)c1ccc(N(C=O)CCC(=O)CCl)cc1
inactive: NCI-H23 lung 19.5% | NCI-H226 lung 36.2% | NCI-H322M lung 75.6% | HOP-62 NSCLC 29.8% | A549/ATCC NSCLC 12.3%
active: NCI-H460 lung 4.12% | HOP-92 NSCLC -7.96% | NCI-H522 lung -71.9% | 786-0 renal 2.2% | COLO 205 colon -9.81%

COc1ccc(-c2nnc(SC/C(=N\O)c3ccccc3)o2)cc1
inactive: NCI-H23 lung 89.3% | NCI-H226 lung 95.5% | NCI-H322M lung 113% | HOP-62 NSCLC 97.7% | NCI-H460 lung 98.8% | HOP-92 NSCLC 98.4% | NCI-H522 lung 71.4% | A549/ATCC NSCLC 107% | 786-0 renal 97.2% | COLO 205 colon 110%

CN1CCN(c2nc(-c3cccnc3)nc3sc4c(c23)CCCCCC4)CC1
inactive: NCI-H23 lung 93.7% | NCI-H226 lung 93.1% | NCI-H322M lung 99.3% | HOP-62 NSCLC 85.5% | NCI-H460 lung 98% | NCI-H522 lung 103% | A549/ATCC NSCLC 91.2% | 786-0 renal 92.8% | COLO 205 colon 102%
active: HOP-92 NSCLC -2.98%

COc1ccc(-c2nnc(N3CCN(C(=O)CN4CCN(c5ccc(Cl)cc5)CC4)CC3)nc2-c2ccc(OC)cc2)cc1
inactive: NCI-H23 lung 68.1% | NCI-H226 lung 73.6% | NCI-H322M lung 92.7% | HOP-62 NSCLC 88.4% | NCI-H460 lung 46.8% | HOP-92 NSCLC 80.3% | NCI-H522 lung 69.8% | A549/ATCC NSCLC 58.8% | 786-0 renal 70.8% | COLO 205 colon 59.2%

COc1ccc2nc(/C=C/c3ccc(N(C)C)cc3)sc2c1
inactive: NCI-H23 lung 89.5% | NCI-H226 lung 99.5% | NCI-H322M lung 99.6% | HOP-62 NSCLC 108% | NCI-H460 lung 110% | HOP-92 NSCLC 93.3% | NCI-H522 lung 90.6% | A549/ATCC NSCLC 105% | 786-0 renal 93% | COLO 205 colon 145%

C[n+]1c(/C=C/c2c[nH]c3ccccc23)ccc2ccccc21
inactive: NCI-H23 lung 71.5% | NCI-H226 lung 62.3% | NCI-H322M lung 69.8% | HOP-62 NSCLC 75.4% | NCI-H460 lung 34.5% | HOP-92 NSCLC 37.9% | NCI-H522 lung 53.4% | A549/ATCC NSCLC 46.6% | 786-0 renal 82.9% | COLO 205 colon 45.8%

O=[N+]([O-])c1ccc2c(c1)Cc1cc(I)ccc1-2
inactive: NCI-H23 lung 99.4% | NCI-H226 lung 97.7% | NCI-H322M lung 104% | HOP-62 NSCLC 113% | NCI-H460 lung 98.4% | HOP-92 NSCLC 89.4% | NCI-H522 lung 95.7% | A549/ATCC NSCLC 94.7% | 786-0 renal 90% | COLO 205 colon 108%

O=C(NCCc1nccs1)c1cnc2c(S)cccc2c1
active: NCI-H460 lung 0.683% | NCI-H522 lung -65.7% | COLO 205 colon -52.4%
inactive: NCI-H23 lung 34.2% | NCI-H226 lung 46.1% | NCI-H322M lung 29.7% | HOP-62 NSCLC 29.3% | HOP-92 NSCLC 54.5% | A549/ATCC NSCLC 12.6% | 786-0 renal 47%

COc1ccc(Cn2cc3c(c2-c2ccccc2)CC(C)(C)c2cnoc2-3)cc1
inactive: NCI-H23 lung 34.4% | NCI-H226 lung 52.4% | NCI-H322M lung 34.1% | HOP-62 NSCLC 34.2% | HOP-92 NSCLC 59.9% | NCI-H522 lung 43.3% | A549/ATCC NSCLC 49.6% | 786-0 renal 35.4%
active: NCI-H460 lung 9.42% | COLO 205 colon 2.39%
